Eight molecules from ChEMBL document CHEMBL3988442, “University of Dundee, Small-Polar-MMV Screening Library” (2021) can be followed below.

Common to all, as to set-up: scale not given: direction of the effect not stated beside the values
Assay [1] concerns the target Protein translocase subunit SecA (Escherichia coli (strain K12)) (UniProt P10408). The assay can be described thus: Assay to Identify E. coli SecA ATPase Inhibitors. Type of assay: functional. The conditions noted are these: 30 µM.
In assay [2] the target is T1, Ubiquitin-activating enzyme e1, putative (Leishmania donovani (strain BPK282A1)) (UniProt E9BSI1).
T1 sequence (whole entry): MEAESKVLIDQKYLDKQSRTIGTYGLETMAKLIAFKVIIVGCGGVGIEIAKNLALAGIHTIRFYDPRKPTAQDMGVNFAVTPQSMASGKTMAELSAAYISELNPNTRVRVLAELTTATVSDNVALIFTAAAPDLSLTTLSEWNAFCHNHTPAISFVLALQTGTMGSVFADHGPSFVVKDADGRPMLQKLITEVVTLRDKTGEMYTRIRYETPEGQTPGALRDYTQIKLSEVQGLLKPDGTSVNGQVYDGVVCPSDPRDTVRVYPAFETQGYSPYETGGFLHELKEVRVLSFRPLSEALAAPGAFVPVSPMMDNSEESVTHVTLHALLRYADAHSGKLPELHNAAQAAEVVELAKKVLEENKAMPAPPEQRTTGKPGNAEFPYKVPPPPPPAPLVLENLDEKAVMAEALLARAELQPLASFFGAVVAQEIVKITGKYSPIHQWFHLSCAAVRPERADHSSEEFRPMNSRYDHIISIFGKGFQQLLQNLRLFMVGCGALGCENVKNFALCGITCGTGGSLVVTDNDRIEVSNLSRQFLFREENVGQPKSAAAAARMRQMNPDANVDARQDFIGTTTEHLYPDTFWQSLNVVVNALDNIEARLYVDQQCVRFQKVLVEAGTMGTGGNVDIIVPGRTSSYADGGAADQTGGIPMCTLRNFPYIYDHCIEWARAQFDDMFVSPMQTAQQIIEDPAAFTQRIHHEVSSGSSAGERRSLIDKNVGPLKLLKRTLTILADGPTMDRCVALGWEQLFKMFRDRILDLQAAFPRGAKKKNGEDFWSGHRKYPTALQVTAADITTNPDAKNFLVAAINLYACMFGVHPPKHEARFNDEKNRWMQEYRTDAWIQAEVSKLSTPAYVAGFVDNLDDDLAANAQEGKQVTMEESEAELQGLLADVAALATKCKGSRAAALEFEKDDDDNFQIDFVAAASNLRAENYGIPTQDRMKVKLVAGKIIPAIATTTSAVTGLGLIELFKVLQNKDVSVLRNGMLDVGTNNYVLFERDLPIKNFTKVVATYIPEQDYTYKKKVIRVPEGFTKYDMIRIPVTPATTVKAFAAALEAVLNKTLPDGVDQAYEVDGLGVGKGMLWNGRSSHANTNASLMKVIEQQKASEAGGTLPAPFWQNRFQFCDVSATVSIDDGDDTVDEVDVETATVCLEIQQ
The assay can be described thus: Leishmania donovani Ubiquitin Activating Enzyme (LdE1). The conditions noted are these: 30 µM. Type of assay: functional.

For assay [3], the target named is AMP-activated protein kinase, AMPK (Homo sapiens) (UniProt P54646+O43741+P54619+Q9UGJ0+Q9Y478+Q13131+Q9UGI9). The assay can be described thus: AMP-dependent Kinase enzyme assay. An in vitro enzyme assay that detects ADP turnover that is directly proportional to AMPK activity. This uses naive AMPK that is activated during the assay with MK-8722. Type of assay: functional. The conditions noted are these: 30 µM.

Assay [4] has as its target Sialic acid-binding Ig-like lectin 9 (Homo sapiens) (UniProt Q9Y336). The assay can be described thus: Hs-Siglec9 ALPHAscreen SOP 20170721. Conditions: 10 µM.
In the next assay the test system is Trypanosoma cruzi. The experiment in a line: Trypanosoma cruzi phosphomannomutase and mannose-1-phosphate guanylyltransferase assay. Type of assay: functional. Conditions: 10 µM.
Assay [5] has as its target T2, Arginase-2, mitochondrial (Homo sapiens) (UniProt P78540).
T2 sequence (whole entry): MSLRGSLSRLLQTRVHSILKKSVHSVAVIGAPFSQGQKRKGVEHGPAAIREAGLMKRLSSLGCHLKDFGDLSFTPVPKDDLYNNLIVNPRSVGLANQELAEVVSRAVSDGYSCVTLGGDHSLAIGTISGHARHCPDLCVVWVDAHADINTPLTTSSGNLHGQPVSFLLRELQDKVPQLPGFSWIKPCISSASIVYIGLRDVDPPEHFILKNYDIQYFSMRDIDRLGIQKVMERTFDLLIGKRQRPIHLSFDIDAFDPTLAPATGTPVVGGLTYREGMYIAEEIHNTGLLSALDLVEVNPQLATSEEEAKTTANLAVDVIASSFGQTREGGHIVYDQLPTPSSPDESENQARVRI
The assay can be described thus: in vitro enzyme assay to detect the production of urea directly proportional to the activity of Arginase II. Further: in the data most compounds retested in dose-response had high values. Type of assay: functional. Conditions: 33.3 µM.

In assay [6] the target is T3, Proteasome subunit beta (Trypanosoma cruzi) (UniProt O96673).
T3 sequence (whole entry): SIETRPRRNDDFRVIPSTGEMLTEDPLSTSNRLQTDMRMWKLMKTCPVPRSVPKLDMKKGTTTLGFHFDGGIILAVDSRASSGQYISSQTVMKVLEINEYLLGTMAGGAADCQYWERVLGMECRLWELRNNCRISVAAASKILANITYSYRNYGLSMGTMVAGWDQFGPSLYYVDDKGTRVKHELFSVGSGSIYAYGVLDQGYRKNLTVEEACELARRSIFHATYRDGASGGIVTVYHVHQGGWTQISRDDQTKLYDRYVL
The assay can be described thus: Trypanosoma cruzi proteasome chymotrypsin-like activity (TcProtChymo) assay. Further: in the data most compounds retested in dose-response had high values. Conditions: 9.37 µM. Type of assay: functional.

Another assay is filed under the species Homo sapiens. The assay can be described thus: To identify inhibition of the IFN signalling (Jak-Stat) pathway via expression of an eGFP reporter gene under the control of an IFN-stimulated response element (ISRE) containing MxA promoter. Type of assay: functional. The conditions noted are these: 30 µM. A general note: A reporter such as luciferase makes a cellular process visible.

Assay [7] concerns the target T4, Tyrosyl-tRNA synthetase, putative (Trypanosoma cruzi (strain CL Brener)) (UniProt Q4DSP6).
T4 sequence (whole entry): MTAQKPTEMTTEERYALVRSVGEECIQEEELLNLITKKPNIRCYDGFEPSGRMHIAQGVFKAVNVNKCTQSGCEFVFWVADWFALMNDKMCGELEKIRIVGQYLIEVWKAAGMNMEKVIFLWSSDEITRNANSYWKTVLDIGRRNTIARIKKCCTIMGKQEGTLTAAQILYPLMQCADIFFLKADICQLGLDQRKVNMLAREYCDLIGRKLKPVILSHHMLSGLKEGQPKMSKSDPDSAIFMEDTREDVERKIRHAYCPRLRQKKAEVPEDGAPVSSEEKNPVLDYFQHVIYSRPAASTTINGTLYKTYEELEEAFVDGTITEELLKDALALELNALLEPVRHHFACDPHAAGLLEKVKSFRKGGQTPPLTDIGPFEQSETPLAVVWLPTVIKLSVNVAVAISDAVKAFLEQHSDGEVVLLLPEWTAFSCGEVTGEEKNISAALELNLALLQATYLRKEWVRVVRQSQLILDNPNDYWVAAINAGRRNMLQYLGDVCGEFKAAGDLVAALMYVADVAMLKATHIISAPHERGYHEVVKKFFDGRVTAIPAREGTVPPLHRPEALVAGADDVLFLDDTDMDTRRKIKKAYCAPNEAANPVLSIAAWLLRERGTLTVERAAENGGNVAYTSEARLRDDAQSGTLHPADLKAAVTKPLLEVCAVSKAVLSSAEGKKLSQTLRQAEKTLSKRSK
The experiment in a line: Trypanosoma cruzi tyrosyl tRNA synthetase (TcYRS) _High Tyrosine SOP. Further: in the data most compounds retested in dose-response had high values. Type of assay: functional. Conditions: 30 µM.

For assay [8], the target named is T4, Tyrosyl-tRNA synthetase, putative (Trypanosoma cruzi (strain CL Brener)). The assay can be described thus: Trypanosoma cruzi tyrosyl tRNA synthetase (TcYRS) SOP. Type of assay: functional. Conditions: 30 µM.
The target of assay [9] is Chromo domain-containing protein 1 (Saccharomyces cerevisiae (strain ATCC 204508 / S288c) (Baker's yeast)) (UniProt P32657). The assay can be described thus: ScCHD-1 Enzyme Inhibition Assay. Further: in the data most compounds retested in dose-response had high values. Type of assay: functional. Conditions: 30 µM.

For some of these results: Entries with a potency or affinity are not part of this list.

Sequence of Sialic acid-binding Ig-like lectin 9 (Homo sapiens) (Q9Y336 whole entry): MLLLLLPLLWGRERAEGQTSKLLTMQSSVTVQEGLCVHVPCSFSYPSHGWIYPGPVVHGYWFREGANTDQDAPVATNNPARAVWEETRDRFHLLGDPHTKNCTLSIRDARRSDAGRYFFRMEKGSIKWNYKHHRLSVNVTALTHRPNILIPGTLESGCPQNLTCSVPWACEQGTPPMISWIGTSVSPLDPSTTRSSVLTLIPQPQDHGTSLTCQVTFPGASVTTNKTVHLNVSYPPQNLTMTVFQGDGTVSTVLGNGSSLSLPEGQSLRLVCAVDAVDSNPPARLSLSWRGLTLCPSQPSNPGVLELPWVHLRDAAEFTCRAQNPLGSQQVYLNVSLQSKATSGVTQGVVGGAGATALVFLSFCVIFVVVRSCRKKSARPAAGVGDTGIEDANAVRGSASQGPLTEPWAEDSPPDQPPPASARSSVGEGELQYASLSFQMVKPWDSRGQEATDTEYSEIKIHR
Sequence of Chromo domain-containing protein 1 (Saccharomyces cerevisiae (strain ATCC 204508 / S288c) (Baker's yeast)) (P32657 whole entry, the tested form may be a part): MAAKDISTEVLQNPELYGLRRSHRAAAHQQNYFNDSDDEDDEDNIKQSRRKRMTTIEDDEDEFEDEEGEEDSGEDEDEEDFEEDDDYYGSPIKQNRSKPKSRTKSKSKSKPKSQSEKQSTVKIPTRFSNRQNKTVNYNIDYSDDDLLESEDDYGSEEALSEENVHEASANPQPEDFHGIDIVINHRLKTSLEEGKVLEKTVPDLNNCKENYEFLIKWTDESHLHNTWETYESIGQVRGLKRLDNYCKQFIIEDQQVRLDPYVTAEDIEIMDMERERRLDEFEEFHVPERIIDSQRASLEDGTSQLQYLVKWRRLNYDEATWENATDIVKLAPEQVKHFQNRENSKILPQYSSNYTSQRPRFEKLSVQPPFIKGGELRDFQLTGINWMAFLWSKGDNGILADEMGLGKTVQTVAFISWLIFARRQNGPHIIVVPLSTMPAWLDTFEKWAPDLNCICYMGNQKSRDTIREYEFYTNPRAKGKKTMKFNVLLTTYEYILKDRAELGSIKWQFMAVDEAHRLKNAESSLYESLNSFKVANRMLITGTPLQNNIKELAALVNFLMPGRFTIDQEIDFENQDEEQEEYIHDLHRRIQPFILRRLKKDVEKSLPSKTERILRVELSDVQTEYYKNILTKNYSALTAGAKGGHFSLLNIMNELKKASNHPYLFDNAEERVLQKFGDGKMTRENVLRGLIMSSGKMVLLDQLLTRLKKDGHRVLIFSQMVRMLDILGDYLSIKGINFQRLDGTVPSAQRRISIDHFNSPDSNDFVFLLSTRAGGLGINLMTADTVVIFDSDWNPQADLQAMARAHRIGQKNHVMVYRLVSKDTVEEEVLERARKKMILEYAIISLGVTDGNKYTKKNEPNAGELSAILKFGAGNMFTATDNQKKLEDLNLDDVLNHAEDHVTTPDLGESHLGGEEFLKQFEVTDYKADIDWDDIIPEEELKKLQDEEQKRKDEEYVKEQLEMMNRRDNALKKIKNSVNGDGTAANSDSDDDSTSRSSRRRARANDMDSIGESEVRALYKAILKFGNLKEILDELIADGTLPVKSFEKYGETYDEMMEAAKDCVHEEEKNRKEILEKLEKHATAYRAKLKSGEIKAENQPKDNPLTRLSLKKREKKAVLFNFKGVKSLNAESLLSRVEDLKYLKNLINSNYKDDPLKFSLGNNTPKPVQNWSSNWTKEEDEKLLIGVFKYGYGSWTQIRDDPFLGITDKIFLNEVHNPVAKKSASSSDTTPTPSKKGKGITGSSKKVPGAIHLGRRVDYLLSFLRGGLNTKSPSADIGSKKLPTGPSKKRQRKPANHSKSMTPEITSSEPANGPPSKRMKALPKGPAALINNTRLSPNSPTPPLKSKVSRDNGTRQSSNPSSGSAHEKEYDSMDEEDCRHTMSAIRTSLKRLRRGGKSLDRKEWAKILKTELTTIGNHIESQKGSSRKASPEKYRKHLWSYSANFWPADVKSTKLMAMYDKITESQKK
Sequence of Protein translocase subunit SecA (Escherichia coli (strain K12)) (P10408 whole entry): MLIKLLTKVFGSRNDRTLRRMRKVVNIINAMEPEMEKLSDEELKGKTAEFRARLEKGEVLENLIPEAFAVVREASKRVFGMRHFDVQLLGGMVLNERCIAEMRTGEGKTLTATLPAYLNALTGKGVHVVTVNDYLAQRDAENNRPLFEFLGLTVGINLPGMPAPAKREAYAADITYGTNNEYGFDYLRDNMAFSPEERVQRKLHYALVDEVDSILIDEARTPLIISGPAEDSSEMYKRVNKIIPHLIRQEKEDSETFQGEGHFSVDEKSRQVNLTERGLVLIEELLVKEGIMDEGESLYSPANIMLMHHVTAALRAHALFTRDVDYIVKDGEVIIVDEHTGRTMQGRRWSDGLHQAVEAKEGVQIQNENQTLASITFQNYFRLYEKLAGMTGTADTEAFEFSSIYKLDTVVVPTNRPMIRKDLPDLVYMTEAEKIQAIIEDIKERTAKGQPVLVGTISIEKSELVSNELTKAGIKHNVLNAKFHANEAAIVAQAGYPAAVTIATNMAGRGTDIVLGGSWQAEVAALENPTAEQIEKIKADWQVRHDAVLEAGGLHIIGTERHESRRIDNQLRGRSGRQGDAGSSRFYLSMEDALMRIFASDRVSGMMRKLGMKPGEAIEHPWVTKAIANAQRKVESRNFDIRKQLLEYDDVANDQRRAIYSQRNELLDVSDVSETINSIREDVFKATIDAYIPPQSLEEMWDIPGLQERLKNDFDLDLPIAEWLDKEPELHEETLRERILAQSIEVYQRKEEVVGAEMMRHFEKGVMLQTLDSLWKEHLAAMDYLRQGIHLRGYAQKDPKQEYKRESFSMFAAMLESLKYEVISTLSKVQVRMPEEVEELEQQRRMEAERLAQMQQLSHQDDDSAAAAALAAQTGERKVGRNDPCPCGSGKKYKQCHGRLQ

Take `CN(CCNC(=O)N1CCN(Cc2ccon2)CC1)c1ccccc1`: the Percent Effect in [1] was -4.87%; in [2], 5.33%; in assay [3], -2.4%; in [4], 0.269%; in the assay on Trypanosoma cruzi, -5.75%; in assay [5] it was 2.6%. Further, the Percent Effect in assay [6] was 12.2%; in the assay filed under Homo sapiens it was -1.26%; in assay [7], 3.83%; in assay [8] it was 3.7%; in assay [9], -4.99%.
For the molecule `Cc1nc(N2CCN(C(=O)C3CC3)CC2)c2c(n1)c(C)nn2C`, the Percent Effect is -1.08% in assay [1]; 6.67% in [2]; 0.162% in [3]; 0.614% in [4]; 3.73% with Trypanosoma cruzi; -4.75% in assay [5]. Also, the Percent Effect was 10.2% in [6]; 18.7% in the assay filed under Homo sapiens; 6.35% in assay [7]; 12.8% in assay [8]; -11.8% in [9].
Consider `CC(=O)N1CCN(CCNS(=O)(=O)c2ccc(C)c(F)c2)CC1`, for which the Percent Effect in [1] is -5.17%; in assay [2], 18.4%; in [3] it was -1.98%; in assay [4], -13.7%; with Trypanosoma cruzi, 3.41%; in assay [5], 1.18%. The Percent Effect was 7.96% in assay [6]; 3.39% in the assay listed under Homo sapiens; -1.06% in assay [7]; 13% in [8]; -13.1% in assay [9].
As for `CC(=O)NC1CCCN(C(=O)Nc2cnc3c(cnn3C(C)C)c2)C1` (stereo not drawn), the Percent Effect is -3.14% in assay [1]; 16.2% in assay [2]; 0.9% in assay [3]; 4.02% in assay [4]; -4.55% with Trypanosoma cruzi; -1.29% in assay [5]. Also, the Percent Effect in assay [6] was 12.2%; in the assay listed under Homo sapiens it was 5.99%; in [7], 7.92%; in assay [8], 23.2%; in [9], -5.36%.
For `CC(O)CN1CCN(C(=O)c2ccc(N(C)C)nn2)CC1` (stereo not drawn), the Percent Effect was -4.58% in [1]; 10.4% in [2]; -1.75% in [3]; 11.7% in assay [4]; 3.93% in the assay with Trypanosoma cruzi; 4.27% in [5]. In addition, the Percent Effect in assay [6] is 1.18%; in the assay filed under Homo sapiens, 17.9%; in assay [7], 3.88%; in [8] it was 12.2%; in assay [9], -9.31%.
`O=C(NCc1cc[nH]n1)NCC(c1ccco1)N1CCCC1` (stereo not drawn): the Percent Effect in assay [1] was -3.53%; in [2], 8.11%; in [3], -2.2%; in [4], 17.4%; in the assay with Trypanosoma cruzi, 1.66%; in [5], -0.744%. The Percent Effect in assay [6] was 12.4%; in the assay filed under Homo sapiens, 7.09%; in assay [7], 5.38%; in assay [8], 11.1%; in assay [9], -2.11%.
Take `CN(CC(=O)N1CCCC1Cn1cccn1)c1cnccn1` (stereo not drawn): the Percent Effect in assay [1] is -5.14%; in assay [2], 0%; in assay [3], 0.965%; in assay [4] it was 10.7%; with Trypanosoma cruzi it was -1.6%; in assay [5], -1.9%. In addition, the Percent Effect in [6] is -0.901%; in the assay filed under Homo sapiens it was 15.8%; in assay [7], -2.46%; in [8] it was -1.27%; in assay [9] it was -2.89%.
With `Cc1cccc(NC(=O)NCCCn2nc3ccccn3c2=O)c1C`, the Percent Effect was -5.55% in assay [1]; 2.7% in [2]; -32% in assay [3]; -5.5% in [4]; 0.0943% in the assay with Trypanosoma cruzi; 0% in [5]. The Percent Effect in assay [6] was -1.26%; in the assay listed under Homo sapiens it was 6.71%; in [7], 8.37%; in [8] it was 6.17%; in assay [9], -9.2%.
